Bioassay records (PubChem BioAssay)
This is a sample that favours compounds with a hit; in the whole collection about 4.6% have one here.
tim23-1 inh – inhibits growth of tim23-1 mutant yeast | inhibition, % at 20 µM | actives 1.3% (n = 330,000) | AID 463212 | S. cerevisiae tim23-1 growth, BacTiter-Glo luminescence, 24 h;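 active = growth inhibition of the mutant yeast at or above 50%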;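 also: temperature-sensitive mutant grown at 25 °C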
PfHsp90 set2 – growth inhibition of yeast expressing Plasmodium Hsp90; S. cerevisiae expressing PfHsp90, BacTiter-Glo ATP, 48 h; yeast lacking PDR1 and PDR3 efflux regulators; actives 0.32% (n = 310,000); AID 504621; inhibition, % at 9.4 µM;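 active = every replicate shows inhibition above about 80%, whatever the replicate mean, limit read from the data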
TIM10 inh – inhibits growth of TIM10 yeast strain. S. cerevisiae TIM10 strain growth, BacTiter-Glo luminescence, 24 h. inhibition, % at 10 µM. actives 1.4% (n = 330,000). AID 463195;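 active = inhibition of 40% or more at the single tested concentration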;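 also: wild-type TIM10 isogenic control strain grown at permissive 25 °C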
SKKanGAS inh – inhibitors of SKKanGAS S. pyogenes growth in kanamycin (SK-promoter or general growth effect); actives 1.3% (n = 300,000); AID 1662; inhibition, % at 7.5 µM; BacTiter-Glo, 6 h;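 active = mean replicate score, as percent of positive control median, at least 50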;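 also: strain carries kanamycin resistance gene driven by streptokinase promoter and grows in 40 µg/ml kanamycin; loss of luminescence reflects streptokinase promoter inhibition or plain growth inhibition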
tim10-1 inh – growth inhibitors of tim10-1 mutant yeast; S. cerevisiae tim10-1 ts strain growth, BacTiter-Glo, 24 h; inhibition, % at 20 µM; actives 2.2% (n = 330,000);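 active = inhibition of at least 40%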;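 also: mutant grown at 25 °C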
NLRP3 yeast inh – blocks the NALP3 inflammasome reconstituted in yeast; Yeast reconstituted NLRP3/ASC/caspase-1, beta-gal luminescence, 24 h; inhibition, % at 10 µM; actives 0.39% (n = 330,000);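 active = inhibition of 50% or more; inactive = inhibition below 50%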
tim10-1 conf – tim10-1 yeast growth inhibition, confirmed. shares compounds with tim10-1 inh. S. cerevisiae tim10-1 ts strain growth, BacTiter-Glo, 24 h. inhibition, % at 20 µM. actives 56% (n = 7,400). AID 463213;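 active = inhibition of yeast growth at or above a set limit in either of two repeat tests at 20 µM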;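 also: tim10-1 mutant grown at permissive 25 °C to find synthetic lethal compounds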
Each line names hits and unclear results; the compound was inactive in the other large screens (follow-up assays come after a bar, where shown).

Cc1oc2c(Cl)c(Cl)c(O)c(CN(C)C)c2c1C(=O)c1ccc(Cl)cc1	tim10-1 inh 49 | tim10-1 conf 53
CC(C)N(C(=O)CSc1nc2ccccc2n1-c1ccccc1)C(C)C	tim10-1 inh 45 | tim10-1 conf inactive
Cc1cc2n(n1)C(c1cn(-c3ccccc3)nc1C)Nc1ccccc1-2 (configuration not stated)	none (no result: PfHsp90 set2)
COc1ccccc1C(c1nnnn1C(C)C)N1CCN(C(=O)c2ccco2)CC1 (configuration not stated)	none
c1ccc(CNc2nc(-c3cccs3)nc3ccccc23)cc1	none (no result: tim23-1 inh, TIM10 inh, tim10-1 inh, NLRP3 yeast inh)
N#CC1=C(SCC(=O)c2ccc(Cl)cc2)NC2=C(C(=O)CCC2)C1c1ccco1 (configuration not stated)	tim10-1 inh 46.0 | tim10-1 conf inactive
COc1ccc(-c2cccc3c2C2CC3CCN2C(=O)OCc2ccccc2)cc1 (configuration not stated)	none (no result: tim23-1 inh, TIM10 inh, SKKanGAS inh, tim10-1 inh, NLRP3 yeast inh)
CC(C)Cc1nc2oc3c(NCC4CCCO4)ncnc3c2c2c1CCC2 (configuration not stated)	tim10-1 inh 45.1 | tim10-1 conf inactive
Cc1ccccc1N1CCN(S(=O)(=O)c2nnc(NC(=O)c3ccco3)s2)CC1	SKKanGAS inh 51, tim10-1 inh 46 | tim10-1 conf inactive
COCCNC(=S)N/N=C(\C)c1cc2ccccc2o1	tim10-1 inh 41 | tim10-1 conf inactive
CCOc1ccccc1N(CC(=O)N1CCCC1)S(C)(=O)=O	none
COc1ccc2cc3cc(C(=O)N4CC(C)CC(C)C4)oc3nc2c1 (configuration not stated)	tim10-1 inh 56 | tim10-1 conf inactive
O=C(/C=C/c1cccc([N+](=O)[O-])c1)NCCSCc1ccc(Cl)cc1Cl	tim10-1 inh 42.0 | tim10-1 conf 35.4
COc1ccc(CN2CCN(CCc3ccccc3)C(CCO)C2)c(O)c1 (configuration not stated)	none
CC(=O)c1ccc(NC(=S)NC(=O)Cc2ccc(Cl)cc2)cc1	none
CCC(=O)c1ccc(OCC(=O)OCC(=O)N2CCCc3ccccc32)cc1	tim10-1 inh 43 | tim10-1 conf inactive
CCn1c(SC(C)C)nnc1-c1cc(-c2ccccc2)sc1N	tim10-1 inh 46 (no result: PfHsp90 set2) | tim10-1 conf 38
CCc1ccc(Nc2nnc(SCC(=O)NCCN3C(=O)CSC3=O)s2)cc1	none
O=C(Nc1ccccc1)C1(c2ccccc2)CC1(Cl)Cl (configuration not stated)	none
COc1ccc(NC(=O)c2ccccc2F)cc1Cl	none
CCOc1ccc(C(=O)N/N=C/c2cc(Cl)ccc2[N+](=O)[O-])cc1	none
CCN(CC)S(=O)(=O)c1ccc(C(=O)NC2=C(C(=O)OC)SCC2)cc1	tim10-1 inh 42 | tim10-1 conf inactive
Cc1nc2sc3c(=O)[nH]nnc3c2c(C)c1Br	tim10-1 inh 42.3 | tim10-1 conf inactive
N=c1c(C(=O)NC2CCCCC2)cc2c(=O)n3ccccc3nc2n1CCc1ccccc1	none
O=S(=O)(Nc1c(O)ccc2ccccc12)c1cccc2ccccc12	tim10-1 inh 44 | tim10-1 conf inactive
CCc1noc(C)c1C(=O)Nc1sc(C(=O)N(C)C)c(C)c1C#N	none
CCOC(=O)C1(CCOC)CCN(C(=O)Cc2ccc3ccccc3c2)CC1	none
COc1ccc(OC)c(/C=C/C(=O)N2C(=O)c3cccc(N)c3C2=O)c1	tim10-1 inh 42.3 | tim10-1 conf 31.5
CCn1c(SCc2cccc(C)c2)nnc1-c1ccccc1	tim10-1 inh 47.4 | tim10-1 conf inactive
Cc1ccc(NC(=S)NNC(=O)CSc2nc3ccccc3c(=O)n2-c2ccc(C)cc2)cc1	tim10-1 inh 57.1 | tim10-1 conf 33.9
CC(C)(C)c1csc(NC(=O)c2c(F)c(F)c(F)c(F)c2F)n1	tim10-1 inh 40.7 | tim10-1 conf inactive
COCCN(C(=O)c1cc2c(s1)CCC2)c1c(N)n(CC(C)C)c(=O)[nH]c1=O	none (no result: SKKanGAS inh)
Cc1[nH]c2ccc(C(=O)N3CCN(c4cccc(Cl)c4)CC3)cc2c1C	PfHsp90 set2 93.0, tim10-1 inh 56.0 | tim10-1 conf inactive
CCC(=O)c1ccc(OCC(=O)OCC(=O)N2c3ccccc3CC2C)cc1 (configuration not stated)	tim10-1 inh 41 | tim10-1 conf 35
O=C(O)c1ccc(-c2cccc([N+](=O)[O-])c2)o1	none
Cc1cc(C(=O)NNc2c(Cl)cccc2Cl)n(C(C)(C)C)n1	none
COc1ccc(NC(=O)C2CC(=O)N(CCc3ccc(F)cc3)C2)c(OC)c1 (configuration not stated)	none
COc1cnc(-c2ccccn2)nc1Sc1ccc(C)cc1	SKKanGAS inh 67, tim10-1 inh 44 | tim10-1 conf inactive
COc1cc2c(cc1OC)CN(c1ccc([N+](=O)[O-])cc1Cl)CC2	tim10-1 inh 41 | tim10-1 conf 50
CC(=O)c1ccc(NC(=S)NC(C)c2ccc(Cl)cc2Cl)cc1 (configuration not stated)	tim10-1 inh 56 (no result: PfHsp90 set2) | tim10-1 conf 33
Nc1nc2c(s1)COc1ccccc1-2	none
CCOC(=O)NC(Nc1ccc(OC)cc1)(C(F)(F)F)C(F)(F)F	none
O=C(Nc1nc(-c2ccco2)c(-c2ccco2)s1)c1ccc(F)cc1F	tim10-1 inh 40 (no result: SKKanGAS inh) | tim10-1 conf 43
CCCN1CN(c2ccccc2)C(=S)N(c2ccccc2)C1	none
Cc1ccc(S(=O)(=O)N(C)CC(=O)N2CCN(Cc3ccccc3)CC2)cc1	tim10-1 inh 47 | tim10-1 conf inactive
CN1CCN(CCCNC(=O)c2ccc(/C=C3\Oc4ccccc4N(Cc4ccccc4F)C3=O)cc2)CC1	tim10-1 inh 42 | tim10-1 conf inactive
CC(=O)Nc1ccc(-c2cn3c(n2)SCC3)cc1	none
N/C(=N\OC(=O)CCC1CCCCC1)c1cccnc1	tim10-1 inh 46 | tim10-1 conf 38
N/C(=N\OC(=O)c1cccc(Br)c1)c1ccc([N+](=O)[O-])cc1	none
CCCCNc1c(-c2ccc(OC)c(SC3CCCCC3)c2)nc2ccc(Cl)cn12	none (no result: SKKanGAS inh)
Clc1cccc(CN2CCc3c([nH]c4ccccc34)C2)c1	tim10-1 inh 45 | tim10-1 conf 44
CCN(CC(=O)Nc1ccc(NC(C)=O)cc1)C(=O)c1cccnc1Sc1ccc(C)c(C)c1	none
